The source of these data is PubChem BioAssay.

Assay [1] is described as follows: E. coli DRC41 culture turbidity changes, primary screen, E. coli filamentation inducer project, strain DRC41, OD650, 48 h (AID 1152).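 Further: E. coli MC1000 strain DRC41 lacking acrAB efflux pump and sulA.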 Conditions: E. coli DRC41 (acrAB sulA), higher = more signal, called active from +8 up or from −8 down.
Assay [2] can be described thus: small-molecule binders of probe aLefty1, primary screen, biochemical, small-molecule microarray, 635/667 nm fluorescence (AID 1153).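 Further: score merges spot fluorescence with signal-to-noise ratio from the scanned slide images.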 The following applies: higher = more signal.
Assay [3] in a line: PSAC antagonists in infected red cells, primary screen, cell-based, P. falciparum Indochina, OD700, 1 h (AID 1154). The following applies: P. falciparum Indochina infected RBC osmotic lysis, higher = more signal, called active from +8 up or from −8 down.
A short description of assay [4]: PSAC antagonists in infected red cells, primary screen, cell-based, P. falciparum Indochina, OD700, 2 h (AID 1155).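 Further: lysis reports solute entry through the parasite surface anion channel PSAC; channel blockers reduce lysis of infected cells.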 Conditions: P. falciparum Indochina infected erythrocytes, osmotic lysis OD700; higher = more signal, called active from +8 up or from −8 down.
Assay [5] is described as follows: osmotic lysis modulators in infected erythrocytes, primary screen, PSAC antagonist project, cell-based, P. falciparum Indochina, OD700, 3 h (AID 1156). The following applies: higher = more signal, called active from +8 up or from −8 down.
The nature of assay [6]: PSAC antagonists in infected red cells, primary screen, cell-based, P. falciparum Indochina, OD700, 18 h (AID 1157). Conditions: P. falciparum Indochina infected erythrocytes, osmotic lysis OD700, 18 h; higher = more signal, called active from +8 up or from −8 down.
Assay [7] in a line: modulators of S6 phosphorylation in cells, primary screen, cell-based, A549, cytoblot, luminescence, serum-stimulated (AID 1158).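 Further: serum-stimulated A549 lung adenocarcinoma cells; signal is phosphorylated S6 detected by cytoblot immunostaining with HRP secondary.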 The following applies: A549 phospho-S6 cytoblot, 5 h, higher = more signal.
In assay [8] the target is NADPH oxidase 2 (Homo sapiens) (UniProt P04839). Nature of the assay: NOX2-dependent H2O2 signal modulators, primary screen, NOX inhibitor project, cell-based, HEK293-NOX2, PMA-stimulated, Amplex Red fluorescence (AID 1159). Further: test concentration not given here. Conditions: 45 min, higher = more signal, called active from +8 up or from −8 down.
In assay [9] the target is NADPH oxidase 4 (Homo sapiens) (UniProt Q9NPH5). Nature of the assay: NOX4-dependent H2O2 signal modulators, primary screen, NOX inhibitor project, cell-based, HEK293-NOX4, tetracycline-induced, Amplex Red fluorescence (AID 1160). The following applies: 45 min, higher = more signal, called active from +8 up or from −8 down.
For assay [10], the target named is NADPH oxidase 5 (Homo sapiens) (UniProt Q96PH1). Nature of the assay: NOX5-dependent H2O2 signal modulators, primary screen, NOX inhibitor project, cell-based, HEK293-NOX5, Amplex Red fluorescence (AID 1161). Conditions: HEK293-NOX5, ionomycin, 45 min, higher = more signal.
The nature of assay [11]: A549 cell viability effects, profiling panel, calcein-AM fluorescence, 48 h, basal (AID 1162). Further: test concentration not given here. Conditions: higher = more signal.
The nature of assay [12]: adipocyte viability effects, profiling panel, cell-based, 3T3-L1 adipocytes, calcein-AM fluorescence, 48 h, basal (AID 1163). Further: test concentration not given here. The following applies: 3T3-L1 adipocytes viability, higher = more signal.
A short description of assay [13]: HepG2 cell viability effects, profiling panel, calcein-AM fluorescence, 48 h, basal (AID 1164). Further: test concentration not given here. The following applies: higher = more signal.
The nature of assay [14]: MM1S cell viability effects, profiling panel, calcein-AM fluorescence, 48 h, basal (AID 1165).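 Further: viability of MM1S multiple myeloma cells under basal unstimulated conditions; test concentration not given here.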 Conditions: higher = more signal.
Assay [15] in a line: basal RPMI8226 viability, no added stimulus, profiling panel, cell-based, calcein-AM fluorescence, 48 h, PK04 Diversity Set (AID 1166).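 Further: cells grown under basal conditions without added stimulus; test concentration not given here.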 The following applies: RPMI8226 myeloma viability, higher = more signal.
A short description of assay [16]: basal HepG2 mitochondrial membrane potential changes, profiling panel, cell-based, JC-1 fluorescence, 24 h, 100 nL compound (AID 1167). Further: test concentration not given here. The following applies: higher = more signal.
The nature of assay [17]: basal 3T3-L1 adipocyte mitochondrial potential changes, profiling panel, cell-based, JC-1 fluorescence, 3T3-L1 adipocytes, 24 h, 100 nL compound (AID 1168). Further: test concentration not given here. Conditions: JC-1 mitochondrial fluorescence, higher = more signal, called active from +8 up or from −8 down.
Assay [18] can be described thus: basal RPMI8226 mitochondrial membrane potential changes, profiling panel, cell-based, JC-1 fluorescence, 24 h, 100 nL compound (AID 1169). Further: test concentration not given here. Conditions: RPMI8226 myeloma, JC-1 mitochondrial potential fluorescence, higher = more signal.
The nature of assay [19]: basal MM1S mitochondrial membrane potential changes, profiling panel, cell-based, JC-1 fluorescence, 24 h, 100 nL compound (AID 1170). Further: test concentration not given here. The following applies: higher = more signal.
Assay [20] in a line: A549 lung cancer cell viability effects, profiling panel, resazurin fluorescence, 24 h, PK04 Diversity Set (AID 1171). Further: test concentration not given here. The following applies: higher = more signal, called active from +8 up or from −8 down.

The source made the active and inactive calls.

NADPH oxidase 4 (Homo sapiens), sequence (Q9NPH5 whole entry, looked up): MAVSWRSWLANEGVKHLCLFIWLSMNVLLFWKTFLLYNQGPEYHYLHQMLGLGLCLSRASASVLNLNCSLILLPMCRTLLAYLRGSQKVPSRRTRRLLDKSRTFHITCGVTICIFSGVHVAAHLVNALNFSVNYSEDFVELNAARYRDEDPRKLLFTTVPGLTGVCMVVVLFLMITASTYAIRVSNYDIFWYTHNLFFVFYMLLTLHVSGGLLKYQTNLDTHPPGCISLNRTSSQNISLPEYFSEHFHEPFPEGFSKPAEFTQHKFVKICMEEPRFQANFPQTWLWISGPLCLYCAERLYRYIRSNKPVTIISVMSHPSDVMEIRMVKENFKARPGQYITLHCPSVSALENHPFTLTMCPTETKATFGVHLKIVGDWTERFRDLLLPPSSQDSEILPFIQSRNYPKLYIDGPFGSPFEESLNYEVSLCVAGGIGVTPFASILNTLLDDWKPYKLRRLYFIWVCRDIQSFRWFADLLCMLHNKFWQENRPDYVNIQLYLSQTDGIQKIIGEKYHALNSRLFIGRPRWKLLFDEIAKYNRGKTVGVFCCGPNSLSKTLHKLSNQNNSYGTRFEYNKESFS
NADPH oxidase 2 (Homo sapiens), sequence (P04839 whole entry, looked up): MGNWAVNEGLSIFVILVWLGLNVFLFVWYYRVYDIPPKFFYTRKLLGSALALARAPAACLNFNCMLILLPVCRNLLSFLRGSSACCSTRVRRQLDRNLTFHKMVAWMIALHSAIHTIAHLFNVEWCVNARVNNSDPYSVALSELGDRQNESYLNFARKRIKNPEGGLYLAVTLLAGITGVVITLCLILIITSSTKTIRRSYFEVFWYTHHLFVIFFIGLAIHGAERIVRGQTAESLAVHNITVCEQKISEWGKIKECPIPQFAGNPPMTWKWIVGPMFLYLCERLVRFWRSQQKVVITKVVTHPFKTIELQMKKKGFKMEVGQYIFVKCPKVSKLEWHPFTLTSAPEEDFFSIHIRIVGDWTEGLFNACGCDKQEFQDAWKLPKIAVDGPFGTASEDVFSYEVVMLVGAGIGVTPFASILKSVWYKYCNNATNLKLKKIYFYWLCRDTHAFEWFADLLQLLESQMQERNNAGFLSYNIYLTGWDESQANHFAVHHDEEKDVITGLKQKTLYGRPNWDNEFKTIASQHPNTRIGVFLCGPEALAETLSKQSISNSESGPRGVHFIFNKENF
NADPH oxidase 5 (Homo sapiens), sequence (Q96PH1 whole entry, looked up): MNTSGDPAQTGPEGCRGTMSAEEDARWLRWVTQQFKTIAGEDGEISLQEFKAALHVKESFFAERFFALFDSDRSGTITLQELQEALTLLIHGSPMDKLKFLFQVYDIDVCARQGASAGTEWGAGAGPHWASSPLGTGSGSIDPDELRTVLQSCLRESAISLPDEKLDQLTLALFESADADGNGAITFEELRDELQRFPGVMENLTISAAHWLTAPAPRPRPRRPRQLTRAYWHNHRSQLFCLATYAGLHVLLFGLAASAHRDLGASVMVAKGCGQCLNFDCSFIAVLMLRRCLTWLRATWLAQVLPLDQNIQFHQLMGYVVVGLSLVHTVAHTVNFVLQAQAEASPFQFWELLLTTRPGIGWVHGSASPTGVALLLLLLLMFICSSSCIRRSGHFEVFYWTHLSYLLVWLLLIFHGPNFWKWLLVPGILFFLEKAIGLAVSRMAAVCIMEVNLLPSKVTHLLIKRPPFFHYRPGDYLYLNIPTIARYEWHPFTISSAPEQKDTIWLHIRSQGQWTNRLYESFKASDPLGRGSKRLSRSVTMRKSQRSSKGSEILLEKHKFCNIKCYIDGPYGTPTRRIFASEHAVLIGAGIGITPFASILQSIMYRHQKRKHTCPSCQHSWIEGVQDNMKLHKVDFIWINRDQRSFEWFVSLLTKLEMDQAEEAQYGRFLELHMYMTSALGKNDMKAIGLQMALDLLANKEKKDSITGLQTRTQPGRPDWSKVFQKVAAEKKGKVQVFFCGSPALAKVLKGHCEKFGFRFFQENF

As to `O=C(NCc1ccccc1)[C@]1(Cc2ccccc2)N=C(c2ccc(OCCCO)cc2)O[C@@H]1c1ccccc1`, the z-score in assay [1] is -2.04 (inactive); in assay [3], 30.1 (active); in [4], 22.5 (active); in [5] it was 0.578 (inactive); in assay [6] it was 2.53 (inactive); in assay [7], -0.397. The z-score in [8] was 0.158 (inactive); in assay [9], -0.503 (inactive); in assay [10], -0.855; in assay [11], -2.44; in [12], 0.709; in [13], -1.83. The z-score in assay [14] is -2.57; in assay [15], -4.2; in assay [16], 0.683; in assay [17], 0.145 (inactive); in assay [18] it was -1.21; in assay [19] it was -1.24. In addition, the z-score in [20] was 0.0976 (inactive). The composite z-score in [2] was -0.225.
Consider `COCCCNC(=O)[C@@H]1c2ccccc2C(=O)N(Cc2cc(F)cc(C(F)(F)F)c2)[C@H]1c1ccc(CO)cc1`, for which the z-score in assay [1] was -0.0134 (inactive); in assay [3], 1.49 (inactive); in [4] it was 0.35 (inactive); in assay [5] it was 0.62 (inactive); in assay [6], 0.0592 (inactive); in assay [7], -0.731. The z-score in assay [8] is 0.193 (inactive); in [9], 0.401 (inactive); in assay [10] it was 0.774; in assay [11], 0.323; in [12], 0.0853; in assay [13] it was 0.463. Further, the z-score is 0.575 in [14]; -0.725 in assay [15]; 1.25 in assay [16]; -0.82 (inactive) in assay [17]; 1.15 in [18]; -0.33 in [19]. Besides, the z-score in [20] is 0.301 (inactive). The composite z-score in assay [2] was -0.25.
As for `COCCCNC(=O)[C@]1(CCS(=O)(=O)c2ccccc2)N=C(c2ccc(OCCCO)cc2)O[C@@H]1c1ccccc1`, the z-score in [1] is 0.664 (inactive); in [3], 26 (active); in [4] it was 9.64 (active); in assay [5], 2.14 (inactive); in [6], 1.82 (inactive); in assay [7] it was -0.108. In addition, the z-score in assay [8] is -0.0777 (inactive); in assay [9], 1.72 (inactive); in [10] it was 0.88; in assay [11], 1.73; in [12], 0.151; in assay [13] it was 0.9. For the same compound, the z-score in assay [14] is -0.223; in assay [15], -0.7; in assay [16], 2.64; in [17] it was 0.0968 (inactive); in assay [18], -0.74; in [19] it was -0.801. Besides, the z-score in [20] is -0.243 (inactive). This compound yielded a composite z-score in assay [2] of 1.12.
For `CN(C)C(=O)[C@]1(Cc2ccccc2N=[N+]=[N-])N=C(c2ccc(OCCCO)cc2)O[C@@H]1c1ccccc1CN=[N+]=[N-]`, the z-score was 0.367 (inactive) in assay [1]; 29.4 (active) in assay [3]; 20 (active) in assay [4]; 3.02 (inactive) in [5]; 2.16 (inactive) in assay [6]; 0.915 in assay [7]. Besides, the z-score in assay [8] is -2.57 (inactive); in assay [9], -0.305 (inactive); in assay [10], -1.93; in assay [11] it was -0.409; in assay [12], 1.01; in assay [13], -0.386. Moreover, the z-score in assay [14] is -2.39; in assay [15], -3.03; in [16], 0.38; in assay [17], -0.286 (inactive); in [18], -0.992; in assay [19], -1.09. Further, the z-score in [20] is 1.59 (inactive). Besides, in [2], the composite z-score was 0.81.
As for `CC(C)CCC[C@@H](C)[C@H]1CC[C@@]2(C)C3=C(CC[C@]12C)[C@@]1(C)CC[C@H](OC(=O)C(C)(C)C)C(C)(C)C1CC3` (stereo not given in full), the z-score in [1] is 0.836 (inactive); in assay [3] it was -0.0452 (inactive); in assay [4], -0.698 (inactive); in assay [5], -0.647 (inactive); in assay [6] it was -1.07 (inactive); in [7] it was 2.9. Also, the z-score in assay [8] is 0.249 (inactive); in [9], 0.4 (inactive); in [10], 1.29; in assay [11] it was 2.49; in assay [12], 1.66; in [13] it was 1.12. For the same compound, the z-score in assay [14] is 0.933; in assay [15], -0.129; in [16], 1.15; in assay [17] it was 0.39 (inactive); in assay [18], 0.363; in assay [19], -1.44. Also, the z-score in [20] was 0.221 (inactive). Besides, the composite z-score in assay [2] is -0.374.
Take `COC(=O)[C@@]1(Cc2ccc(F)cc2)[C@H]2c3cc(C(=O)N4CCCC4)n(Cc4ccccc4)c3C[C@H]2CN1C(=O)c1ccccc1`: the z-score was -1.25 (inactive) in [1]; 4.64 (inactive) in assay [3]; 0.899 (inactive) in assay [4]; 2.65 (inactive) in assay [5]; 1.26 (inactive) in assay [6]; 0.178 in assay [7]. Also, the z-score in assay [8] was -0.165 (inactive); in assay [9] it was 0.648 (inactive); in assay [10], -1.48; in [11], -0.858; in assay [12] it was -0.273; in assay [13] it was -0.579. Further, the z-score is -2.1 in [14]; -4.11 in [15]; 0.49 in assay [16]; -0.76 (inactive) in assay [17]; -0.104 in [18]; -0.759 in assay [19]. Moreover, the z-score in assay [20] was 0.0314 (inactive). The composite z-score in assay [2] is 0.216.
In the case of `COC(=O)[C@@]1(Cc2ccc(OC)cc2)[C@H]2c3cc(C(=O)N(C)C)n(CCF)c3C[C@H]2CN1C(=O)c1ccccc1`, the z-score was -0.55 (inactive) in assay [1]; 1.81 (inactive) in assay [3]; 0.847 (inactive) in assay [4]; 0.865 (inactive) in assay [5]; 1.06 (inactive) in assay [6]; -0.132 in [7]. For the same compound, the z-score in assay [8] is 0.605 (inactive); in [9], 2.58 (inactive); in assay [10], 0.602; in assay [11] it was -0.444; in assay [12], -0.228; in assay [13], -0.0897. Besides, the z-score is 0.841 in [14]; -0.111 in assay [15]; 1.49 in assay [16]; 0.454 (inactive) in [17]; -0.339 in assay [18]; -1.55 in assay [19]. The z-score in [20] is -0.391 (inactive). This compound also displayed a composite z-score in [2] of 0.624.
Regarding `C/C=C/[C@@H](CCn1cc([C@H](O)c2ccccc2)nn1)[Si](C)(C)c1ccc(OC)cc1`, the z-score in assay [1] is 0.703 (inactive); in assay [3] it was 5.3 (inactive); in [4], 1.06 (inactive); in [5], 2.04 (inactive); in assay [6], 0.473 (inactive); in assay [7], 0.201. In addition, the z-score in assay [8] is 0.257 (inactive); in assay [9], -0.182 (inactive); in assay [10], -2.21; in assay [11], -0.536; in [12], 0.485; in [13] it was -0.713. Further, the z-score in [14] was -2.9; in assay [15] it was -3.1; in assay [16], -1.13; in assay [17], -0.255 (inactive); in [18], -0.268; in assay [19], -0.462. Further, the z-score in [20] is 0.372 (inactive). Moreover, the composite z-score in [2] is 0.121.
Regarding `C#CCOC(=O)N[C@H](C=CCCCC)c1ccccc1`, the z-score is -0.288 (inactive) in [1]; 0.801 (inactive) in assay [3]; 0.852 (inactive) in assay [4]; 0.599 (inactive) in assay [5]; 0.715 (inactive) in assay [6]; -0.469 in assay [7]. The z-score is 0.877 (inactive) in assay [8]; -0.194 (inactive) in [9]; -0.212 in assay [10]; -1.18 in [11]; -0.115 in [12]; -0.517 in assay [13]. The z-score is -0.334 in assay [14]; -0.508 in [15]; 1.47 in assay [16]; -0.62 (inactive) in assay [17]; 0.15 in assay [18]; 0.0811 in assay [19]. In addition, the z-score in [20] was -0.28 (inactive). In assay [2], the composite z-score amounted to 0.289.
